Screening results deposited in PubChem by National Center for Advancing Translational Sciences (NCATS).
AMA1-RON2 inh = inhibitors of Plasmodium falciparum AMA1-RON2 interaction; Potency, µM (top dose mostly 58.2 µM), inactives show at the highest dose activity change, negative = inhibition, actives largely listed as inhibitors; actives 0.2% (n = 360,000); AlphaScreen AMA1-biotinylated RON2 peptide binding;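 note: potency is the fitted concentration of half-maximal effect; 0% = vehicle wells and -100% = peptide control; nearly all actives have a fitted effect of over 45% in size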
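AMA1 (3D7) with his tag at 25 nM final met compounds first, then biotinylated RON2 peptide at 25 nM; detection used donor plus acceptor beads, 10 µg/mL apiece, read by AlphaScreen after 30 min at room temperature.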
SARS PLpro yeast-1 = SARS-CoV PLP inhibition in yeast; S. cerevisiae expressing SARS-CoV PLpro, growth rescue; Potency, µM (titrated, usually from 32.9 µM), for the others: at the highest dose activity, positive = growth rescue, most hits filed as activators; actives 0.19% (n = 330,000); AID 485353; calls by dose curve; note: potency is the fitted concentration of half-maximal effect; 0% is about no effect; nearly all actives have a fitted effect of over 55% in size
LmPK inhibitor = LmPK (Leishmania mexicana) enzyme inhibition | actives 0.37% (n = 290,000) | Potency, µM (series often up to 57.5 µM), without a hit: top-dose activity change, negative = inhibition, actives largely listed as inhibitors | Q27686 | purified LmPK, Kinase-Glo ATP luminescence, 1 h | AID 1721; note: potency is the fitted concentration of half-maximal effect; % is set by controls: 0 for no effect and ±100 for the full control effect
Target sequence (Q27686 whole entry, looked up): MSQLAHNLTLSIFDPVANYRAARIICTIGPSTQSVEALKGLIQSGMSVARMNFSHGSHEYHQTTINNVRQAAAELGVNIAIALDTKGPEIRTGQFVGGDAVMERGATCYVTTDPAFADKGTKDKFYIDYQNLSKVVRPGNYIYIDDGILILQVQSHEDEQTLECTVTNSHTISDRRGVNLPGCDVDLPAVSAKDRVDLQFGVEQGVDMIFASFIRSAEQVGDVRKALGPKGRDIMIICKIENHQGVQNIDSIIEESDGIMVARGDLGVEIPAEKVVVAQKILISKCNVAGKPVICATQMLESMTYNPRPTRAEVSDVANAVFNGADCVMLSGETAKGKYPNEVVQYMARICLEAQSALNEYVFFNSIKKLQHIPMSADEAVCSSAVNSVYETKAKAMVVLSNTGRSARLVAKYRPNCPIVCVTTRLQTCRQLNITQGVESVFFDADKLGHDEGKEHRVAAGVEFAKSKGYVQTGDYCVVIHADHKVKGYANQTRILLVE
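In 50 mM imidazole pH 7.2 with 7 mM MgCl2, LmPK (0.1 nM) turned over PEP (0.5 mM) and ADP (0.1 mM) for 1 h at room temperature. Luciferase read-out of ATP.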
RE007 growth inh = less growth of the S. pombe RE007 Vpr strain; S. pombe RE007 Vpr strain, BacTiter-Glo ATP luminescence, 24 h; Potency, µM (top dose mostly 92.2 µM), for inactives: at the top dose activity change, negative = less growth, most hits filed as inhibitors; actives 0.21% (n = 360,000); AID 651644; active = well fitted falling curve with a large enough effect; inconclusive = small, poorly fitted or top-dose-only effect; inactive = no such curve, though single readings can be large or run the other way; note: potency is the fitted concentration of half-maximal effect; % is set by controls: 0 for no effect and ±100 for the full control effect; nearly all actives have a fitted effect of over 50% in size
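Fission yeast RE007 carrying one integrated HIV-1 vpr copy, seeded at OD 0.01 in PMG+AL medium with 23 nL pinned compound. Grown 24 h at 30 degrees; viability read by BacTiter-Glo luminescence after 5 min.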
TbPYK inhibitor = inhibitors of Trypanosoma brucei pyruvate kinase | actives 0.12% (n = 410,000) | TbPYK enzyme, Kinase-Glo Plus ATP luminescence, 45 min | Potency, µM (doses to about 76.8 µM), for inactives: top-dose activity, negative = inhibition, hits mostly inhibitors | Q57TT1; note: potency is the fitted concentration of half-maximal effect; % is set by controls: 0 for no effect and ±100 for the full control effect; nearly all actives have a fitted effect of over 50% in size
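Glycolytic pyruvate kinase of T. brucei was incubated with substrate, test compound and 130 uM ADP for 45 minutes at room temperature. Luminescent Kinase-Glo Plus signal was measured after 10 minutes.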
SARS PLpro yeast-2 = Validates SARS-CoV PLpro inhibitor hits in yeast | shares compounds with SARS PLpro yeast-1 | actives 19% (n = 1,000) | calls only | AID 652038 | yeast expressing SARS-CoV PLpro, growth phenotype rescue; call rule not given here
* = called active by the depositor; i = inactive; ? = inconclusive; . = not tested or not shown; + = active, no number; [ ] = dose if it differs, or a comment. Only some compounds are listed: those with a hit (about 0.81% of all), similar ones and a draw of the others. Unless noted, calls come from the whole dose curve; as a rule, active = well fitted curve in the direction sought with a large enough effect; inconclusive = small, poorly fitted or top-dose-only effect, or another doubt; inactive = no such curve, though single readings can be large; an effect the other way counts as inactive or inconclusive.

SMILES | AMA1-RON2 inh | SARS PLpro yeast-1 | LmPK inhibitor | RE007 growth inh | TbPYK inhibitor | SARS PLpro yeast-2
C=CCNc1nc(Cl)nc(Nc2cc(Cl)ccc2OC)n1 | -8.4% | 6.1% | -2.6% | 5.9% | -0.8% | .
O=S(=O)(Cc1cnc(Cl)s1)c1ccccc1 | 2.6% | 12.6µM* | -5.3% | 2.2% | 1.4% | i
CC[N+](CC)(CC)CCOC(=O)C(C1CCCC1)C1CCCC1 | . | . | . | . | -2.4% | .
O=C(CN1C(=O)NC(CCc2ccccc2)C1=O)Nc1ccc(F)c(F)c1F (configuration not stated) | -0.8% | 1.5% | . | 12.7% | 5.7% | .
COc1ccc2nc(N=Nc3ccc(N(C)C)cc3)sc2c1 | ? | 0.1% | ? | -18.8% | -22.7% | .
Cc1ccc(C(=O)CNc2ccc(C)c(Cl)c2)cc1 | -4.6% | ? | -0.6% | -12.6% | -18.9% | ?
Cc1cscn1 | 0.0% | ? | . | 4.5% | -10.2% | i
COc1cc(C(=O)Nc2nnc(SCC(=O)NCC3CCCO3)s2)cc(OC)c1OC (configuration not stated) | 6.6% | 4.47µM* | -5.9% | -4.7% | 1.0% | i
O=C(N/N=C/c1c(O)n(-c2ccccc2Cl)c(=O)c2ccccc12)c1cccnc1 | 43.7% | 5.62µM* | 3.8% | 7.8% | 5.1% | i
CC(=O)NC(CC(=O)Nc1ccc(S(=O)(=O)NC2=NCCCCC2)cc1)c1ccccc1 (configuration not stated) | 1.4% | ? | . | 2.6% | 0.0% | i
Oc1cccc(-c2nc3ccccc3s2)c1 | -18.4% | -11.3% | -16.3% | ? | ? | .
CC(C)NC(=O)CN1C(=O)NC(CCc2ccccc2)C1=O (configuration not stated) | 15.6% | 3.55µM* | -0.2% | 0.2% | -8.1% | i
COc1ccc(NC(=O)C2Cc3c(-c4cccc(C(N)=O)c4)ccnc3O2)cn1 (configuration not stated) | -7.1% | . | . | 3.9%[18.4 µM] | 2.7% | .
Cc1ccc(-n2nc(C(=O)N3CCC(C)CC3)c(=O)n(C)c2=O)cc1 | . | . | . | . | 1.1% | .
C[C@H](CO)N1C[C@H](C)[C@@H](CN(C)Cc2ccc(C(=O)O)cc2)Oc2c(NC(=O)Cc3ccccc3)cccc2C1=O | 2.7% | 11.2µM* | . | 36.5% | -1.2% | i
Cc1cccc(C2=NN(c3ccc(Br)cc3)[C@@H](C(=O)N3CCOC3=O)[C@@H]2c2ccccc2)c1 | 71.4% | 3.55µM* | . | 5.5% | -0.7% | i
C[C@H](CO)N1C[C@H](C)[C@@H](CN(C)Cc2ccc(-c3ccccc3)cc2)Oc2c(NC(=O)Nc3ccc4c(c3)OCO4)cccc2C1=O | -22.4% | 11.2µM* | . | 6.7% | -4.4% | i
Cc1ccc(S(=O)(=O)/C(C#N)=C/c2c(N3CCN(Cc4ccccc4)CC3)nc3ccccn3c2=O)cc1 | -7.1% | 25.2% | 1.4% | -8.3% | -2.7% | .
COCCCOc1cc(C[C@@H](C[C@H](N)[C@@H](O)C[C@H](C(=O)NCC(C)(C)C(N)=O)C(C)C)C(C)C)ccc1OC | . | . | . | . | -0.2% | .
CC(=NNC(=S)N(Cc1ccccn1)Cc1ccccn1)c1cnccn1 | ? | . | . | ? | -26.4% | .
CCN(CC)CCCNC(=O)c1ccc2c(c1)N(Cc1c(F)cccc1Cl)C(=O)c1ccccc1S2 | . | . | . | . | 6.5% | .
CC(=O)N1CCN(c2ccc([N+](=O)[O-])cc2C=C2C(=O)NC(=O)NC2=O)CC1 | -12.4% | -1.9% | 2.9% | 26.8% | -17.6% | .
CC(/C=N/Nc1nc(C)cc(C)n1)=C\c1ccc(C(C)C)cc1 | 35.9% | 11.2µM* | 4.0% | -22.0% | 9.2% | +
COc1cccc(-c2ncc3ccccc3c2COC(=O)c2ccco2)c1 | -11.6% | 4.0% | . | -8.9% | 0.0% | .
Cc1c(C(=O)OCC2CCCO2)[nH]c2c1C(=O)CC(c1ccco1)C2 (configuration not stated) | -12.7% | ? | 4.4% | 2.5% | -10.2% | i
SMILES | AMA1-RON2 inh | SARS PLpro yeast-1 | LmPK inhibitor | RE007 growth inh | TbPYK inhibitor | SARS PLpro yeast-2
CN1CCN(CCCNC(=O)Cn2c(-c3cccs3)cc3cc(Cl)ccc32)CC1 | . | . | . | . | -2.1% | .
Cc1ccc(N(C(=O)c2ccc3c(c2)OCO3)C2C=CS(=O)(=O)C2)cc1C (configuration not stated) | -17.1% | . | -9.3% | -14.9% | 3.1% | i
CO[C@H]1/C=C\C=C(\C)C(=O)NC2=CC(=O)C(NCCN(C)C)=C(C[C@@H](C)C[C@H](OC)[C@H](O)[C@@H](C)/C=C(/C)[C@@H]1OC(N)=O)C2=O | . | . | . | . | 3.6% | .
Cc1ccc(CN(C)C(=O)C2CCC(=O)N(CCc3ccccc3)C2)o1 (configuration not stated) | 3.4% | ? | -5.1% | -10.8% | ? | i
Cc1cc(C)cc(-n2c(C)cc(C(=S)N3CCOCC3)c2C)c1 | -24.5% | 14.1µM* | 2.2% | 1.5% | -12.4% | +
O=C(NNC1=C(C(=O)C(F)(F)F)CCC1)c1cccc(O)c1 | 15.9% | 14.1µM* | 4.1% | 26.6% | -1.1% | i
Cc1ccc(-c2cc(C(=O)N(C)Cc3cnn(C)c3C)c3cc(Br)ccc3n2)cc1 | -1.4% | -25.0% | 0.4% | -0.1% | 0.6% | .
CS(=O)(=O)Nc1cccc(C2=NN(C(=O)c3ccc(F)cc3)C(c3cccs3)C2)c1 (configuration not stated) | 0.0% | 0.5% | -4.5% | 0.3% | 3.3% | .
CC(C)n1cnnc1SCC(=O)NC(=O)c1ccccc1 | 1.1% | ? | . | 14.6% | 5.0% | i
O=C(Nc1cc(Cl)cc(Cl)c1)C(NCCO)c1ccccc1 (configuration not stated) | -21.6% | ? | -8.9% | 6.8% | 10.3% | i
CN1C2CCC1CC(NC(=O)n1c(=O)[nH]c3ccccc31)C2 (configuration not stated) | . | . | . | . | -6.5% | .
O=C(N/N=C/c1cc2ccccc2nc1Cl)/C(=C/c1cccs1)NC(=O)c1ccccc1 | -16.9% | ? | 0.2% | 6.7% | 2.5% | i
COc1cccc(C2/C(=C(\O)c3ccc4c(c3)OCCO4)C(=O)C(=O)N2Cc2cccnc2)c1 (configuration not stated) | 0.7% | ? | -2.1% | 4.7% | -2.2% | i
Cc1noc(C(=O)N2CC3(C)CC2CC(C)(C)C3)c1Cl (configuration not stated) | 0.6% | 4.47µM* | 0.2% | 5.4% | 0.2% | i
C=CCn1c(SCc2cc(=O)n3cc(C)ccc3n2)nnc1-c1cccc(C)c1 | 9.5% | 11.2µM* | -0.1% | -9.6% | -3.3% | i
CCOc1ccc(NC(=O)CN(C)C(=O)c2c(C)nn(-c3ccc(F)cc3)c2Cl)cc1OCC | -0.8% | ? | . | -1.6% | -9.6% | i
COc1ccc(C(=O)N/N=C/c2ccc(N3CCOCC3)s2)cc1OC | 112.6% | 1.3% | . | -15.0% | -0.6% | .
COc1ccc(S(=O)(=O)N(CCc2ccccc2)CC(N)=O)cc1 | -18.2% | 0.3% | 4.7% | 0.0% | 5.8% | .
